# Reference: PubChem BioAssay (Tox21)
# Values joined by “and” are separate entries in the source; they are usually repeats but may differ in a detail not shown here. Identical values can stand only once. Records with an inconclusive call do not appear. Where a call stands in place of a potency, no number is given. The source holds several records for some structures; these can differ, active in one and inactive in another. Active and inactive are the calls of the source. Calls come from the whole dose curve.
# Assay: qHTS assay for small molecule agonists of the p53 signaling pathway - cell viability (AID 651633); note: nearly all actives have a fitted effect of over 30% in size
# Conditions: p53RE-bla HCT-116 viability, ATP luminescence, 16 h; series mostly up to 83.3 µM
# Procedure, shortened: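 Viability counter-read: CellTiter-Glo luminescence (30 min, room temperature) in the same p53RE-bla plates. These plates had been exposed to compounds for 16 h at 37 C.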
# Potency is the fitted concentration of half-maximal effect.
row,SMILES,Potency
1,O=CC(=O)c1ccccc1,inactive
2,CC(C)NCC(O)c1ccc(O)c(O)c1 (centres undefined),inactive
3,CN1[C@@H]2CC(OC(=O)[C@H](CO)c3ccccc3)C[C@H]1[C@@H]1O[C@@H]12 (some centres undefined),inactive
4,CN[C@H]1CC[C@@H](c2ccc(Cl)c(Cl)c2)c2ccccc21,29.8 µM (active)
5,CC/C(=C(\c1ccccc1)c1ccc(OCCN(C)C)cc1)c1ccccc1,54.5 µM (active) [middle of 5 runs]
6,O=S1(=O)OC(c2ccc(O)cc2)(c2ccc(O)cc2)c2ccccc21,inactive
7,C=C(C)C(=O)OCC(C)O (centres undefined),inactive
8,CCCCCCCCCCCCCCCC[N+](C)(C)Cc1ccccc1,11.9 µM (active) and 35.5 µM (active) and 39.3 µM (active)
9,CCCC[P+](CCCC)(CCCC)CCCC,inactive
10,CC(O)(P(=O)(O)O)P(=O)(O)O,inactive
11,Nc1c2c(nc3ccccc13)CCCC2,inactive
12,CCCCC(CC)C(=O)O (centres undefined),inactive
13,C1=CC2C3C=CC(C3)C2C1 (centres undefined),inactive
14,C/C=C/C=C/C(=O)O,inactive
15,O=C1OC2(c3ccccc31)c1cc(Br)c(O)c(Br)c1Oc1c2cc(Br)c(O)c1Br,inactive
16,CCCCCCc1ccc(O)cc1O,inactive and 54.6 µM (active) and 61.1 µM (active)
17,Cc1ccc(S(=O)(=O)O)cc1,inactive
18,Nc1ccc(O)c([N+](=O)[O-])c1,inactive
19,CCN(CC)C(=O)c1cccc(C)c1,inactive
